Assay outcomes deposited in PubChem BioAssay by National Center for Advancing Translational Sciences (NCATS).
TDP1 cell noCPT: qHTS for Inhibitors of human tyrosyl-DNA phosphodiesterase 1 (TDP1): qHTS in cells in absence of CPT | DT40 Tdp1-/- hTDP1 cells, no CPT, ATP luminescence, 48 h | Potency, µM (top dose mostly 46.2 µM), for inactives: at the top dose activity change, negative = growth inhibition, actives largely listed as inhibitors | 420,000 tested, 15% active; also: potency is read from the fitted curve at half-maximal effect; % is scaled to controls: 0 for no effect and ±100 for the full control effect; nearly all actives have a fitted effect of over 55% in size
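Chicken DT40 Tdp1-/- cells complemented with human TDP1, screened without camptothecin (DMSO vehicle only), 400 cells/well. Compounds pin-transferred, cells incubated at 37 °C for at least 48 hr. Growth read as ATP-dependent luminescence (CellTiter-Glo, 30 min at RT).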
IL1B secr inh: qHTS for Inhibitors of Inflammasome Signaling: IL-1-beta AlphaLISA Primary Screen | THP-1 LPS/ATP IL-1B secretion, AlphaLISA, 16 h; hits give low values | activity change, % at 57.5 µM | 360,000 tested, 4.7% active; in the data active = activity change below about -50%; inconclusive = mostly about -30% to -49%; also: % is scaled to controls: 0 for no effect and ±100 for the full control effect
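THP-1 cells pretreated 1 hr with compounds (up to 57.5 uM final), then stimulated with LPS (250 ng/mL final) plus ATP (1.25 mM final); secreted IL-1B measured by AlphaLISA after 16 hr, decreased signal indicating inhibition.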
TDP1 inh: qHTS Assay for Inhibitors of Tyrosyl-DNA Phosphodiesterase (TDP1) | 350,000 tested, 0.28% active | AID 485290, 2010 | Potency, µM (doses to about 130 µM), for inactives: at the highest dose activity change, negative = inhibition, actives largely listed as inhibitors | recombinant TDP1, AlphaScreen DNA substrate cleavage; also: potency is read from the fitted curve at half-maximal effect; % is scaled to controls: 0 for no effect and ±100 for the full control effect; nearly all actives have a fitted effect of over 40% in size
Target sequence (Q9NUW8 whole entry, looked up): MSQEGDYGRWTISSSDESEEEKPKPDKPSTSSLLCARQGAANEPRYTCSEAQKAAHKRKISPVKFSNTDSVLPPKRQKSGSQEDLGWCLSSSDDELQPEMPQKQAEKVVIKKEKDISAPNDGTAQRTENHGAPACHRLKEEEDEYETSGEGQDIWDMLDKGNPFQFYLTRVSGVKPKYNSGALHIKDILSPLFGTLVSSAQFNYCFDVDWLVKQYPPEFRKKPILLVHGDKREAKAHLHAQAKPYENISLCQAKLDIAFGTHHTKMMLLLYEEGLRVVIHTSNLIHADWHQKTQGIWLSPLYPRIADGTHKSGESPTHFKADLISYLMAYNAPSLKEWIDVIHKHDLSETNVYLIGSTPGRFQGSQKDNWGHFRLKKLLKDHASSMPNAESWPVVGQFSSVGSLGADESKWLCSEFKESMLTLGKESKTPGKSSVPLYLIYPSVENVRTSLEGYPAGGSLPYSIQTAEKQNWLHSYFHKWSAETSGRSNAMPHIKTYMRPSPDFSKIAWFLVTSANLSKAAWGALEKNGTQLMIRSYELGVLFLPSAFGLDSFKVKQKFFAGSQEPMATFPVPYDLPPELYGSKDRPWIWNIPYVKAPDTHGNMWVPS
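Signal: AlphaScreen proximity between streptavidin donor and anti-FITC acceptor beads on intact substrate. Reaction: Tdp1 1 nM, substrate 15 nM final, 5 min RT after 15 min compound preincubation.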
TGFb SMAD3 inh: qHTS for Inhibitors of TGF-b; HepG2 CAGA-GFP TGF-b/SMAD3 reporter, GFP fluorescence, 18 h; TGF-beta stimulated, 500 pg/mL final; Potency, µM (top dose mostly 46.1 µM), for inactives: top-dose activity, negative = inhibition, most hits filed as inhibitors; 410,000 tested, 1.2% active; also: potency is read from the fitted curve at half-maximal effect; % is scaled to controls: 0 for no effect and ±100 for the full control effect; nearly all actives have a fitted effect of over 65% in size
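Cell-based qHTS in HEPG2 carrying a CAGA-GFP Smad reporter; compounds added before 500 pg/mL final TGF-beta, 18 h incubation at 37 degrees C, GFP fluorescence quantified per cell by imaging cytometry.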
TDP1 cell CPT: qHTS for Inhibitors of human tyrosyl-DNA phosphodiesterase 1 (TDP1): qHTS in cells in presence of CPT; chicken DT40 Tdp1-/-;hTDP1 cells + 20 nM CPT, ATP luminescence, 48 h; Potency, µM (highest dose often 46.2 µM), for the others: at the highest dose activity change, negative = growth inhibition, actives largely listed as inhibitors; 420,000 tested, 12% active; AID 686979, 2013; also: potency is read from the fitted curve at half-maximal effect; % is scaled to controls: 0 for no effect and ±100 for the full control effect; nearly all actives have a fitted effect of over 55% in size
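Cell growth measured by CellTiter-Glo luminescence after a minimum 48 h, 37 C compound exposure with 20 nM CPT in Tdp1-knockout DT40 cells stably expressing hTDP1, seeded 400/well; qHTS titration format.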
HepG2 tox: qHTS for Inhibitors of TGF-b: Cytotox Counterscreen; HepG2 CAGA-GFP viability, ATP luminescence, 18 h; Potency, µM (highest dose often 46.1 µM), for inactives: at the top dose activity change, negative = cytotoxicity, usual class: cytotoxic; 410,000 tested, 0.76% active; also: potency is read from the fitted curve at half-maximal effect
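CellTiter-Glo luminescence gave cytotoxicity after 18 hours at 37 degrees C. The cells were HepG2 CAGA-GFP in 1% FBS DMEM, stimulated with 500 pg/mL TGF-beta after compound addition. %Activity was normalised to no-cell wells (complete cell-killing) and DMSO (no toxicity), and curves were fitted and classified.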
* = called active by the depositor; ! = not confirmed by another sample; [ ] = remark or other dose. An excerpt weighted towards active compounds, which were near 18% of everything screened. Unless noted, calls follow the shape of the dose curve; as a rule, active = well fitted curve in the direction sought with a large enough effect; inconclusive = small, poorly fitted or top-dose-only effect, or another doubt; inactive = no such curve, though single readings can be large; an effect the other way counts as inactive or inconclusive.

Screening COc1ccc(C2NC(=S)NC3=C2CCCC3=C2SCCS2)cc1 (stereo unspecified) returned TDP1 cell noCPT 2.91µM*, IL1B secr inh -81.7*, TDP1 inh 5.1%, TGFb SMAD3 inh -23.6%, TDP1 cell CPT 2.31µM* and HepG2 tox -50.7%.
Screening CN(C)c1cc[n+](CC(=O)Nc2cccc([N+](=O)[O-])c2)cc1 returned TDP1 cell noCPT 3.26µM*, IL1B secr inh 1.3, TGFb SMAD3 inh 1.9%, TDP1 cell CPT inconclusive and HepG2 tox -5.6%.
Cn1cnc([N+](=O)[O-])c1S(=O)(=O)Oc1cccc2ccccc12 was read as TDP1 cell noCPT 1.03µM*, IL1B secr inh -102.2*, TGFb SMAD3 inh inconclusive, TDP1 cell CPT 1.3µM* and HepG2 tox -83.3%.
For COc1cc(-c2cnc3c(NC=O)cc(-c4ccc(C)cc4)cn23)cc(OC)c1OC the results were TDP1 cell noCPT 0.103µM*, IL1B secr inh 111.8, TGFb SMAD3 inh inconclusive, TDP1 cell CPT 0.164µM* and HepG2 tox -30.5%.
Screening CCCCNC(=O)/C(=C\c1ccc([N+](=O)[O-])o1)NC(=O)c1ccccc1 returned TDP1 cell noCPT inconclusive, IL1B secr inh 24.7, TDP1 inh -3.8%, TGFb SMAD3 inh inconclusive, TDP1 cell CPT 16.4µM* and HepG2 tox -24.6%.
Screening CC(C)(C)c1ccc(C(=O)NC(=S)N2CCCCCC2)cc1 returned TDP1 cell noCPT 13µM*, IL1B secr inh -6.1, TDP1 inh 3.0%, TGFb SMAD3 inh -2.3%, TDP1 cell CPT 18.4µM* and HepG2 tox -2.5%.
`CCCn1c(=N)n(CC(O)COc2ccc(C)cc2)c2ccccc21` (stereo unspecified) gave TDP1 cell noCPT 5.17µM*, TDP1 inh 5.5%, TGFb SMAD3 inh inconclusive, TDP1 cell CPT 4.61µM* and HepG2 tox -57.8%.
Screening Cn1nc(C(=O)Nc2nc3ccccc3[nH]2)c2ccccc2c1=O returned TDP1 cell noCPT 16.4µM*, IL1B secr inh -15.4, TDP1 inh 6.9%, TGFb SMAD3 inh 13.9%, TDP1 cell CPT 18.4µM* and HepG2 tox 1.3%.
Screening Cc1cc(N2CCN(C)CC2)nc2ccc(NC(=O)c3ccccc3F)cc12 returned TDP1 cell noCPT inconclusive, IL1B secr inh -56.0*, TDP1 inh 4.9%, TGFb SMAD3 inh -2.0%, TDP1 cell CPT 18.4µM*! and HepG2 tox -26.7%.
For COc1ccc(C(=O)N2CCC2(C)C(=O)NC(C)C)cc1OC (stereo unspecified) the results were TDP1 cell noCPT -8.5%, IL1B secr inh 6.9, TGFb SMAD3 inh 5.2%, TDP1 cell CPT 10.3% and HepG2 tox -5.7%.
`Cc1ccc(NC(=S)N2CCC(c3nc4ccccc4s3)CC2)cc1` gave TDP1 cell noCPT inconclusive, IL1B secr inh -50.2*, TDP1 inh 3.2%, TGFb SMAD3 inh inconclusive, TDP1 cell CPT inconclusive and HepG2 tox -13.9%.
CSc1ccc(S(=O)(=O)NCC(=O)OC2CCOC2=O)cc1[N+](=O)[O-] (stereo unspecified) was read as TDP1 cell noCPT 5.6%, IL1B secr inh -68.5*, TGFb SMAD3 inh -23.2%, TDP1 cell CPT 1.0% and HepG2 tox -13.7%.
`c1ccc(CN2CCC(Nc3nc(-c4cccnc4)nc4ccccc34)CC2)cc1` gave TDP1 cell noCPT 13µM*, IL1B secr inh -91.4*, TDP1 inh 4.2%, TGFb SMAD3 inh 15.8µM*, TDP1 cell CPT 18.4µM* and HepG2 tox -61.9%.
For O=C(O)C(Cc1cc(Cl)ccc1Cl)Sc1nc2ccccc2[nH]1 (stereo unspecified) the results were TDP1 cell noCPT inconclusive, IL1B secr inh 37.9, TDP1 inh 2.5%, TGFb SMAD3 inh -0.3%, TDP1 cell CPT inconclusive and HepG2 tox 7.6%.
Screening C=CCn1c(SCC(C)=O)nc2scc(-c3ccc(C)o3)c2c1=O returned TDP1 cell noCPT inconclusive, IL1B secr inh -21.3, TGFb SMAD3 inh 1.6%, TDP1 cell CPT inconclusive and HepG2 tox -7.4%.
`Cc1ccc(C(=O)O[C@H](C(=O)O)[C@H](OC(=O)c2ccc(C)cc2)C(=O)O)cc1` gave TDP1 cell noCPT -17.3%, IL1B secr inh 52.5, TGFb SMAD3 inh -0.4%, TDP1 cell CPT 20.8% and HepG2 tox 1.2%.
Screening Cc1ccc2[nH]c3c(Cl)ncnc3c2c1 returned TDP1 cell noCPT -17.2%, TGFb SMAD3 inh 27.2%, TDP1 cell CPT 18.1% and HepG2 tox 20.7%.
For CNC(=S)N(Cc1ccco1)Cc1cc2cc(OC)c(OC)cc2[nH]c1=O the results were TDP1 cell noCPT 0.2%, IL1B secr inh -7.4, TDP1 inh 3.0%, TGFb SMAD3 inh 0.1%, TDP1 cell CPT 3.3% and HepG2 tox -5.8%.
Screening CCOC1=C2[C@@H](CN(S(=O)(=O)c3ccc(C)cc3)[C@H]2c2ccccc2)[C@H]2C(=O)N(Cc3ccccc3)C(=O)[C@H]2C1 returned TDP1 cell noCPT inconclusive, IL1B secr inh 9.1, TGFb SMAD3 inh -0.4%, TDP1 cell CPT inconclusive and HepG2 tox -5.1%.
`Cc1cc(C(=O)NC2CCCCC2)c(C)n1-c1ccc(F)cc1` gave TDP1 cell noCPT inconclusive, IL1B secr inh -82.9*, TDP1 inh 0.0%, TGFb SMAD3 inh 1.4%, TDP1 cell CPT inconclusive and HepG2 tox -7.3%.
For COc1ccccc1Nc1ncc(C(=O)N2CCC(C(N)=O)CC2)c2ccccc12 the results were TDP1 cell noCPT 7.0%, IL1B secr inh 0.0, TDP1 inh -2.1%, TGFb SMAD3 inh -13.5%, TDP1 cell CPT -1.0% and HepG2 tox 0.0%.
`Cn1c(-c2ccc(F)cc2)cc2onc(-c3c(F)cccc3Cl)c2c1=O` gave TDP1 cell noCPT inconclusive, IL1B secr inh -17.0, TDP1 inh 0.5%, TGFb SMAD3 inh -1.1%, TDP1 cell CPT 13µM* and HepG2 tox -3.1%.
Screening CCC12CN3CC(CC)(CN(C1)C3c1c(O)ccc3ccccc13)C2=O (stereo unspecified) returned TDP1 cell noCPT -5.6%, IL1B secr inh 18.0, TDP1 inh 4.3%, TGFb SMAD3 inh -11.5%, TDP1 cell CPT -3.1% and HepG2 tox -23.3%.
`CCN(c1cccc(C)c1)S(=O)(=O)c1cc2c3c(c1)CCN3C(=O)CC2` gave TDP1 cell noCPT 14.6µM*, IL1B secr inh 18.5, TDP1 inh -8.3%[0.505 µM], TGFb SMAD3 inh -12.8%, TDP1 cell CPT 29.1µM* and HepG2 tox -8.4%.
